ClpP mod: qHTS Assay for Activators of ClpP; ATP-dependent Clp protease proteolytic subunit (Bacillus subtilis (strain 168)), P80244; purified B. subtilis ClpP, FRET peptide cleavage, 20 min; Potency, µM (titrated, usually from 57.5 µM); 340,000 tested, 1.9% active; AID 651965, 2013; active means well fitted falling curve with a large enough effect; inconclusive means small, poorly fitted or top-dose-only effect; inactive means no such curve, though single readings can be large or run the other way; further: the source files actives as falling curves though it sought activators and does not explain the sign; nearly all actives have a fitted effect of over 65% in size
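ClpP 10 microg/mL final, pH 8 Tris/KCl buffer with BSA, glycerol, Tween-20; compound pinned in; FRET-FV substrate; RT 20 min; Ex320/Em430; ΔFRET vs ADEP 5.8 microM, DMSO, no enzyme.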
TDP1 cell noCPT: qHTS for Inhibitors of human tyrosyl-DNA phosphodiesterase 1 (TDP1): qHTS in cells in absence of CPT; DT40 Tdp1-/- hTDP1 cells, no CPT, ATP luminescence, 48 h; Potency, µM (series often up to 46.2 µM), hits mostly inhibitors; 420,000 tested, 15% active; AID 686978, 2013; further: nearly all actives have a fitted effect of over 55% in size
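Camptothecin absent (DMSO only). Human TDP1-complemented DT40 knockout cells, 400 cells/well, 37 °C for minimum 48 hr; ATP measured via CellTiter-Glo, 30 min dark incubation, luminescence.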
TDP1 inh: TDP1 (human) enzyme inhibition; Q9NUW8; Potency, µM (doses to about 130 µM), hits mostly inhibitors; recombinant TDP1, AlphaScreen DNA substrate cleavage; 350,000 tested, 0.28% active; AID 485290; further: nearly all actives have a fitted effect of over 40% in size
Target sequence (Q9NUW8 whole entry, looked up): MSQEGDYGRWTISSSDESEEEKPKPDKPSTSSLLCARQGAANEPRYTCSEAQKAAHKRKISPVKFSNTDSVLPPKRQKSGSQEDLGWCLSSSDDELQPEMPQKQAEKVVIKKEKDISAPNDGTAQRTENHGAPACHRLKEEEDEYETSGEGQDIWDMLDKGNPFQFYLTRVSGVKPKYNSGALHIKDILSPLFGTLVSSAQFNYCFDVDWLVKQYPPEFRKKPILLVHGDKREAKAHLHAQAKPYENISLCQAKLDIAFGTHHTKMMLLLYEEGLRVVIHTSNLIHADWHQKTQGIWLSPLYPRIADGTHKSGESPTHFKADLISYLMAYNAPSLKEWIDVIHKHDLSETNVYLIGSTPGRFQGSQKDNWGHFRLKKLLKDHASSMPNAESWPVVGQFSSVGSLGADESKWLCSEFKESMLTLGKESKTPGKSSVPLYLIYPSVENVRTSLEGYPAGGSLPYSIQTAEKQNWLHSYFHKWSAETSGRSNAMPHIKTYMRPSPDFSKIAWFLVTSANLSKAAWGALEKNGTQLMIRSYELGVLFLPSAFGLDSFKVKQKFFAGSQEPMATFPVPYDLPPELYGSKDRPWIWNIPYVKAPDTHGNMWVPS
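Signal: AlphaScreen proximity between streptavidin donor and anti-FITC acceptor beads on intact substrate. Reaction: Tdp1 1 nM, substrate 15 nM final, 5 min RT after 15 min compound preincubation.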
DT40 TDP1 CPT: growth inhibition of DT40 Tdp1-/-;hTDP1 cells with camptothecin (screen for TDP1 inhibitors). chicken DT40 Tdp1-/-;hTDP1 cells + 20 nM CPT, ATP luminescence, 48 h. Potency, µM (series often up to 46.2 µM), hits mostly inhibitors. 420,000 tested, 12% active; further: nearly all actives have a fitted effect of over 55% in size
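Chicken DT40 Tdp1-/- cells complemented with human TDP1, 400 cells/well, exposed to compounds plus 20 nM camptothecin for at least 48 h at 37 C; viability read as ATP content by CellTiter-Glo luminescence.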
A number is an active result; n = inactive; u = inconclusive; x = no result shown; [ ] = another dose, or the depositor's remark. Compounds with a hit are over-represented: about 17% of the library has one in this group of screens. Unless noted, the call rests on the fitted dose curve; in most records, active means well fitted curve in the direction sought with a large enough effect; inconclusive means small, poorly fitted or top-dose-only effect, or another doubt; inactive means no such curve, though single readings can be large; an effect the other way counts as inactive or inconclusive.

SMILES | ClpP mod | TDP1 cell noCPT | TDP1 inh | DT40 TDP1 CPT
Cc1cnc(CNC(=O)c2c3n(c(C)cc2=O)-c2ccccc2SC(c2ccsc2)C3)cn1 (stereo unspecified) | x | n | x | n
N#Cc1nc(COc2ccccc2Cl)oc1NCc1ccco1 | n | u | n | u
Cc1cccc(OCCC(=O)Nc2ccc(N3CCOCC3)cc2N2CCOCC2)c1 | n | u | n | n
O=C(Oc1ccccc1)c1cc(O)c(O)c(O)c1 | n | 23µM | x | 21µM
CCCCC(=O)NC(=O)NC(c1ccccc1)c1ccccc1 | n | u | n | u
CC(C)OC(=O)c1ccc(NC(=O)c2ccco2)cc1 | n | 23.1µM | n | 18.4µM
COCCn1cc(C(=O)NCCN(C)C)c2c3ccccc3n(C)c2c1=O | n | u | x | n
CC(=O)c1cccc(OC(=O)c2ccccc2)c1 | 14µM | n | x | n
O=C(NCCC1=CCCCC1)C(=O)NCC1OCCCN1S(=O)(=O)c1ccccc1 (stereo unspecified) | n | u | n | n
COc1ccc(C(=O)NNC(=O)c2ccc(C(C)(C)C)cc2)cc1 | x | n | n | n
COc1cc(CNc2ccc3c(c2)CCC3)cc(OC)c1O | n | n | n | n
Cc1ccc2oc(C(=O)N3CCN(CC(=O)NC(C)C)CC3)c(C)c2c1 | x | n | x | n
Cc1nn(C(=O)c2ccc(Cl)cc2)c(C)c1S(=O)(=O)N1CCOCC1 | n | n | n | n
CC(C)c1ccc(C2c3c(oc4ccc(Cl)cc4c3=O)C(=O)N2CCCN2CCOCC2)cc1 (stereo unspecified) | n | u | n | 18.4µM
O=C(NCc1ccncc1)C1Cc2c(-c3ccc4c(c3)OCO4)ccnc2O1 (stereo unspecified) | n | 13µM | x | u
COc1ccc2oc(-c3cccc(NC(=O)c4cc([N+](=O)[O-])ccc4N4CCOCC4)c3)nc2c1 | n | u | n | 13µM
Cc1oc(CN2CCOCC2)cc1C(=O)O | x | n | n | n
C=CCc1cccc2cc(C(=O)Nc3ccc(S(=O)(=O)Nc4nnc(CC)s4)cc3)c(=O)oc12 | n | n | 50µM | n
CCc1cccc(OCC(=O)Nc2ccc(S(=O)(=O)Nc3ncccn3)cc2)c1 | n | n | x | n
O=C1CC(Cc2ccccc2)C(=O)N1CCc1ccc2c(c1)OCO2 (stereo unspecified) | n | n | n | n
Cc1nc(N2CCc3ccccc3C2)[nH]c(=O)c1Cc1ccccc1 | x | n | n | n
O=C(COc1ccccc1)N(Cc1cccnc1)c1nc2c(F)cc(F)cc2s1 | n | u | n | n
COc1ccccc1N1CCN(S(=O)(=O)c2c(C)sc3ncn(CC(=O)N(C)c4ccc(C(C)C)cc4)c(=O)c23)CC1 | n | u | n | 13µM
Cc1ccc(Cl)cc1N1CCN(C(=O)CCCCCn2c(=O)[nH]c3ccccc3c2=O)CC1 | n | 0.651µM | n | 0.731µM
CCCS(=O)(=O)NCc1c(C)ncc2c1CCN(C(=O)c1cccc(-c3ccccc3F)c1)C2 | x | u | x | n[9.04 µM]
SMILES | ClpP mod | TDP1 cell noCPT | TDP1 inh | DT40 TDP1 CPT
CCNC(=S)NNc1ccccc1 | x | 5.2µM | n | 3.3µM
CC(C)N1CCCC(C)(C(=O)Nc2cccc(Oc3ccccc3)c2)C1 (stereo unspecified) | n | 13µM | x | u
COc1ccc(Cl)cc1N1C(=O)/C(=C\c2sccc2C)N=C1SCC(=O)NC1CC1 | n | 16µM | n | 16µM
Cc1sc2nc(COC(=O)c3ccc(O)cc3)[nH]c(=O)c2c1C | x | 18µM | n | u
CCCCOc1ccc(CNC(=O)c2cnc3sc(N4CCCC4)nn3c2=O)cc1 | n | u | n | u
Cc1ccc(S(=O)(=O)N2CCOCC2)cc1NC(=O)COc1ccc(C(=O)c2ccccc2)cc1 | n | u | n | u
O=C(Nc1cc(Cl)cc(Cl)c1)C(c1ccccc1)N1CCCCC1 (stereo unspecified) | n | u | n | 21µM
CCN(CC)CCCN=Cc1c(O)n(-c2ccccc2C)c(=O)c2ccccc12 | n | n | n | u
O=C(CSc1nc2c(c(C(F)(F)F)n1)CCc1ccccc1-2)NCc1ccccc1 | n | 26µM | n | u
O=C(Nc1ccc2nc(SCC(=O)N3CCCC3)sc2c1)c1ccc(F)cc1 | u | n | n | n
CC(=O)Nc1ccc(OCC(O)Cn2cnc3ccccc32)cc1 (stereo unspecified) | n | n | n | n
COc1cc(OC)c(NC(=O)c2nn(-c3ccc(C)cc3)c(=O)c3c2c2ccccc2n3C)cc1Cl | n | n | n | n
CCCN1Cc2cccc(C(=O)Nc3ccc(OC)cc3OC)c2C1=O | n | 23µM | n | u
O=C(/C=C\c1ccccc1)Oc1cccc2cccnc12 | n | n | n | u
O=C(O)CSc1nnc(Cc2ccccc2)n1-c1ccccc1 | n | n | n | n
CC(=O)Oc1cc2c(cc1Cl)C(c1cccs1)CC1(CC(C)(C)NC(=S)N1)O2 (stereo unspecified) | x | 16.4µM | n | 8.2µM
CSc1ccc(CCNC(=O)c2ccc3c(c2)nc2n3CCCCC2)cc1 | n | 16.4µM | n | n
COC(=O)C1CC1C(NC(=O)[C@H]1CCCCN1)c1ccccc1 (stereo partly specified) | x | x | n | x
CC1CC(C)CN(C(C(=O)NC2CCCCC2)c2ccnc3ccccc23)C1 (stereo unspecified) | n | u | x | u
COc1ccccc1CNc1ccnc(-c2cccc(NS(C)(=O)=O)c2)n1 | x | n | x | u
COc1ccc(OCc2ccc(-c3nc(C#N)c(N4CCCCC4)o3)o2)cc1 | 28µM | u | n | n
COCCn1c(=N)c(S(=O)(=O)c2ccc(Br)cc2)cc2c(=O)n3ccccc3nc21 | n | 21µM | n | u
CCCC(C(=O)Nc1cccc(S(=O)(=O)N2CCCC2)c1)c1ccccc1 (stereo unspecified) | x | 21µM | x | 23µM
CCOC(=O)[C@]12CCC=C1N(Cc1ccccc1)C(=O)[C@H](CC(=O)NCc1cccs1)C2 | n | 23µM | x | u
O=C(c1ccco1)N(CCCN1CCOCC1)c1nc(-c2ccc(F)cc2)cs1 | n | 15.8µM | n | 23.1µM
SMILES | ClpP mod | TDP1 cell noCPT | TDP1 inh | DT40 TDP1 CPT
Oc1ccc(N=Cc2ccc(OCc3ccccc3)cc2)cc1 | n | 20.6µM | n | 20.6µM
CC(C)c1cc(-c2cc(C(=O)Nc3ccccc3)on2)nc(NC2CCCC2)n1 | u | u | x | 25.9µM
CCOC(=O)/C(C#N)=C/Nc1ccccc1OC(F)(F)F | n | n | n | n
Cc1ccc(CNC(=O)CSCc2ccccc2C)cc1 | n | n | n | u
Cc1ccc(NC(=O)CCCn2c(=O)c3cccn3c3ccccc32)c(C)c1 | n | 15µM | n | 15µM
O=C(NCCc1cccs1)c1ccc(CS(=O)Cc2ccc(Cl)cc2)o1 (stereo unspecified) | n | n | n | u
CCCCOc1ccccc1NC(=O)CC1Sc2ccccc2NC1=O (stereo unspecified) | n | u | x | 21µM
CC(=O)N(C)c1ccc(NC(=O)Cc2cccc3ccccc23)cc1 | x | n | x | n
CCC(Cc1ccccc1)NC(=O)Cn1ncc2c3ccccc3n(Cc3ccccc3)c2c1=O (stereo unspecified) | n | 16µM | n | 16µM
CCN(CC)c1ccc(/C=N/N2C(=O)c3ccccc3C2=O)c(O)c1 | n | n | n | n

Source: PubChem (National Center for Advancing Translational Sciences (NCATS))
